This is a sample that favours compounds with a hit; in the whole collection about 2.5% have one here.
ULK1 primary = ULK1 kinase inhibitors, primary screen, biochemical, AlphaScreen; Serine/threonine-protein kinase ULK1 (Homo sapiens), O75385; hit rate 1.9% among 30,000; AlphaScreen Atg13 phosphorylation by ULK1, luminescence; AID 1259251, 2017; inhibition, % at 5.96 µM; in the data active = inhibition above about 43%;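 note: 0% = median of compound wells and 100% = no enzyme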
ASK1 primary = ASK1 kinase inhibitors, primary screen, biochemical, AlphaScreen. AID 1159602, 2016. AlphaScreen MKK6 phosphorylation by ASK1, luminescence. Mitogen-activated protein kinase kinase kinase 5 (Homo sapiens), Q99683. inhibition, % at 7.44 µM. hit rate 0.99% among 22,000; in the data active = inhibition above about 35%;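 note: 0% = median of compound wells and 100% = no enzyme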
Numbers without * were called inactive; / = no result given.

SMILES | ULK1 primary | ASK1 primary
CN(C)c1cccc(Nc2nc(NCCOc3ccccc3)c3ncn(C4CCCCC4)c3n2)c1 | -4 | 13
O=C(Cc1ccc(Br)cc1)N1CCN(c2ccc3cnccc3c2)CC1 | -18 | -20
Nc1ccc(O)c(C(=O)O)c1 | 55* | /
CC[C@@H](C(=O)[C@@H](C)[C@@H](O)[C@H](C)CCc1ccc(C)c(O)c1C(=O)O)[C@H]1O[C@](CC)([C@H]2CC[C@](O)(CC)[C@H](C)O2)C[C@@H]1C | 70* | /
CC(C)n1cnc2c(Nc3ccc4c(c3)OCO4)nc(N3CCC(N4CCOCC4)CC3)nc21 | 23 | 10
COc1cc2nc(Nc3cccc(N(C)C)c3)nc(NCCOc3ccccc3)c2cc1OC | -32 | 40*
Cc1ncn(-c2ccc(Nc3ncc4cccc(-c5cnc6ccccc6c5)c4n3)cc2)n1 | 10 | -8
O=C(Nc1cccc(F)c1N1CCC2(CC1)OCCO2)c1ccc(Br)o1 | -9 | -11
COc1cc(NC(=O)c2ccc3nc(Nc4cc(OC)c(OC)c(OC)c4)sc3c2)cc(OC)c1OC | -4 | 11
COc1ccc2c(c1)CC(c1nc(Nc3cncnc3)c3ccccc3n1)CO2 (configuration not stated) | -5 | 7
CNC(=O)c1ccccc1Nc1cc(NC(=O)Cc2ccccc2OC)ncc1C(F)(F)F | 51* | 14
O=C(NCc1cccnc1)c1cccc(-c2csc3ccccc23)n1 | -7 | -3
COc1cc(NC(=O)c2ccnc(-c3ccc(N4CCN(C)CC4)cc3)c2)cc(OC)c1OC | 5 | 11
CN1CCN(c2ccc(-c3nc(NCCO)c4ncn(-c5ccsc5)c4n3)cc2)CC1 | -5 | -14
CC(C)n1cnc2c(Nc3ccc(N4CCOCC4)cc3)nc(Nc3cnccn3)nc21 | 65* | 6
CNC(=O)c1ccccc1Nc1cc(Nc2ccc3c(c2)CC(=O)N3C)ncc1C(F)(F)F | 84* | -5
CN1CCN(c2ccc(-c3ncc(C(=O)NCCCN4CCCC4=O)s3)cc2)CC1 | 1 | -3
CC(=O)c1cccc(-c2nc(NCCc3ccc(O)cc3)c3ncn(C4CCCCC4)c3n2)c1 | 0 | 10
CC1CN(c2ncn(-c3ccc(Nc4ncc5ccc(-c6cnn(C)c6)c(Cl)c5n4)cc3)n2)CC(C)O1 (configuration not stated) | 53* | 6
Fc1cc(-c2nc(Nc3cccc(Cn4cccn4)c3)ncc2F)cc(N2CCOCC2)c1 | 21 | 12
COc1cccc(CNC(=O)c2c(C)nc3ccc(-c4ccnc(N)n4)cn23)c1 | 11 | 5
c1ccc(CNc2nc(-c3cccs3)nc3c2ncn3-c2ccccc2)cc1 | -14 | 2
CCOC(=O)c1c(-c2cnn(C)c2)ccc2cnc(Nc3ccc(-n4cnc(N5CCOCC5)n4)cc3)nc12 | 60* | -8
O=C(NCCN1CCOCC1)c1cccc(-n2cc(NC(=O)C3CC(c4ccccc4O)=NO3)cn2)c1 (configuration not stated) | 5 | 3
Cn1cc(-c2ccc3cnc(Nc4ccc(N5CCOCC5)cc4)nc3c2)cn1 | 84* | 19
SMILES | ULK1 primary | ASK1 primary
CC(C)n1c(Nc2ccc(N3CCOCC3)cc2)nc2c(Nc3ccccc3)ncnc21 | -11 | 21
COc1ccc2c(c1)CC(C(=O)NC1CCNC(=O)c3[nH]ccc31)CO2 (configuration not stated) | 3 | -17
O=C(Cc1ccccc1)NCc1nc2ccncc2[nH]1 | -8 | -7
CCCNc1nc(Nc2ccc3ncccc3c2)nc(N(CC)CC)n1 | -22 | -17
COc1cc(Nc2cc(Nc3ccccc3C(N)=O)ccn2)ccc1N1CCOCC1 | 5 | -5
CN1CCN(c2cc(-c3ccncc3)nc(-c3cccnc3)n2)CC1 | 6 | /
O=C(NCc1cccc(C(F)(F)F)c1)c1ccc(-c2ccccc2)s1 | -18 | -7
COc1cc(Nc2nc(Nc3nccc4ccccc34)nc3nc[nH]c23)cc(OC)c1OC | 1 | -8
c1ccc(CN2CCC(Nc3nc(Nc4ccccc4)nc4c3ncn4-c3ccsc3)CC2)cc1 | 4 | 17
c1ccc(Nc2cc(Nc3ccncn3)ncn2)cc1 | 46* | -13
Cc1ncn(-c2ccc(Nc3ncc4cccc(-c5ccncc5)c4n3)cc2)n1 | -33 | 6
FC(F)(F)c1cccc(CN2CCCC(c3nc4ccc(-c5ccncc5)cc4[nH]3)C2)c1 (configuration not stated) | 9 | -18
O=C1CCCN1CCCNc1nc(NCCN2CCOCC2)c2ncn(-c3ccsc3)c2n1 | 11 | -22
CC(=O)Nc1ccc(Nc2cc(Nc3ccncc3)ncn2)cc1 | 79* | -2
COc1cc(NC(=O)c2cccc(-n3cc(/C=C/C(=O)c4ccccc4)cn3)c2)ccc1CN(C)C | 21 | -18
Cc1ncn(-c2ccc(Nc3ncc4cccc(-c5ccccc5)c4n3)cc2)n1 | 12 | -74
COc1ccc(Nc2nccc(-c3cc(C#N)cc(N4CCOCC4)c3)n2)cc1 | 4 | 30
c1ccc(OCCNc2nc(Nc3ccncc3)nc3nc[nH]c23)cc1 | 57* | 2
Cc1nn(C)c(C)c1-c1cccc(C(=O)Nc2ccccc2)n1 | -8 | 5
CCc1cc(=O)n(CC(=O)Nc2ccc(F)cc2)c(-n2nc(C)cc2C)n1 | 7 | /
Cn1cc(-c2nc(Nc3ccc(N4CCOCC4)cc3)ncc2F)cn1 | 20 | -22
CNC(=O)c1ccc(Nc2cc(Nc3ccccc3C(=O)NC)c(C(F)(F)F)cn2)nc1 | 87* | -9
C=C1c2cccc(O)c2C(O)=C2C(=O)[C@]3(O)C(O)=C(C(N)=O)C(=O)[C@@H](N(C)C)[C@@H]3[C@@H](O)[C@H]12 | 64* | /
Cc1ccc(-c2ncn(-c3ccc(Nc4nccc(-c5ccc(N)nc5)n4)cc3)n2)cn1 | -26 | 4
Cc1cnc(Nc2ccncc2)nc1NCCCN1CCCC1=O | 6 | -21
SMILES | ULK1 primary | ASK1 primary
O=C(Nc1ccc(N2CCOCC2)cc1)c1cccc(Nc2ccc3ncccc3c2)n1 | 46* | -10
CNC(=O)c1ccccc1Nc1cc(NC(=O)Cc2cccc(F)c2)ncc1C(F)(F)F | 55* | -3
CC(=O)Nc1ccc(Nc2nc(Nc3ccncc3)nc3c2ncn3CCN2CCCC2=O)cc1 | 9 | 13
COc1ccc(CC(=O)Nc2cc(Nc3ccccc3C(=O)NC[C@H](O)C(=O)N(C)C)ccn2)cc1 | 10 | -35
CCN(CC)C(=O)C1CCCN(c2nc(Nc3ccccc3)c3ncn(Cc4ccc(C(F)(F)F)cc4)c3n2)C1 (configuration not stated) | -1 | 0
O=C(NC1CCN(Cc2ccccc2)CC1)c1cnc(NCCN2CCOCC2)s1 | -3 | -18
CC(C)C[C@H](O)C(=O)N1CCC(C(=O)Nc2ccc3[nH]ncc3c2)CC1 | 2 | -10
COc1ccc(CCNc2nc(Nc3ccc(-n4ccnc4)cc3)nc3nc[nH]c23)cc1 | 27 | -17
CCCNc1nc(-c2ccc(N3CCN(C)CC3)cc2)nc2c1ncn2Cc1ccc(C(F)(F)F)cc1 | -47 | 15
COc1cc2nc(Nc3ccc(N4CCOCC4)cc3)nc(Nc3ccc(OCCN4CCCCC4)cc3)c2cc1OC | -8 | 49*
CC(C)n1cnc2c(NCCO)nc(Nc3cccc(N(C)C)c3)nc21 | 20 | 13
CC(=O)Nc1ccc(NC(=O)Cc2cn(-c3ccc(NCCCN4CCCC4=O)nn3)c3ccccc23)cc1 | 44* | 5
CC(=O)Nc1ccc(Nc2nc(-c3ccc(N4CCOCC4)nc3)nc3c2ncn3C(C)C)cc1 | 44* | 10
COc1cc(Nc2nc(Nc3ccccc3)c3[nH]cnc3n2)cc(OC)c1OC | 65* | -10
